In PubChem BioAssay:
Values without a mark were called inactive. Calls of active or inactive are those of the source.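 The calls were made as follows, unless noted: active = percent response above 42, roughly 3 SD of non-fluorescent test compounds; inactive = the rest.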

biological target: Beta-2 adrenergic receptor (Homo sapiens) (UniProt P07550); assay: beta2AR agonists driving receptor internalization, pilot screen, cell-based, FAP fluorogen, flow cytometry, validation set (AID 504459); settings: Am2.2-beta2AR cells, FAP surface receptor flow cytometry; at 10 µM; hits give high values;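 also: agonist-driven loss of surface beta2AR via internalization measured by FAP dye flow cytometry; reference of the scale not given here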
Sequence (P07550 whole entry, looked up): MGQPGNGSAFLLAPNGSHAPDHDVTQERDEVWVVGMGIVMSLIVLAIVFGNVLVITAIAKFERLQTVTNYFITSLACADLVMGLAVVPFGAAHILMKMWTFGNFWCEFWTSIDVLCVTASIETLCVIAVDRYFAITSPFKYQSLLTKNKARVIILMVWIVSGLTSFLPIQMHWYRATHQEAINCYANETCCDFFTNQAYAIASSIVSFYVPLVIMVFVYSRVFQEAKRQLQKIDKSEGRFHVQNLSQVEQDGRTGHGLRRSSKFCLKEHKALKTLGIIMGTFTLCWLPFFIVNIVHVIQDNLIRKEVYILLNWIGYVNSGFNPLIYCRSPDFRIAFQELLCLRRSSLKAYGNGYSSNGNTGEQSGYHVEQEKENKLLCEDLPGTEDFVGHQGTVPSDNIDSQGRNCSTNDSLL

Going from `Fc1ccc(-n2cc(CNCCc3ccccn3)c(-c3ccccc3Cl)n2)cc1` to `Fc1ccc(NC(=S)Nc2ccccc2Cl)cc1`, the response rises from -23.3% to -6.11%.

Going from `CO[C@@]1(NC(=O)Cc2cccs2)C(=O)N2C(C(=O)O)=C(COC(N)=O)CS[C@@H]21` to `NS(=O)(=O)c1ccc(CCNC(=O)C2CCCN2C(=O)OCc2ccccc2)cc1` (stereo not drawn), the response falls from -3.96% to -16.9%.

Going from `N#CCC(N)=C(C#N)C#N` to `CCC(=O)Oc1ccc(C(=O)Nc2ccc([N+](=O)[O-])cc2)cc1`, the response rises from -2.94% to 4.9%.

Compared with `O=C(OCCN1CCOCC1)c1cccs1`, `O=C(CCSc1ccccc1)N1CCCC1` is higher in response: -11.6% for the first, -4.18% for the second.

Going from `CC(=O)c1cc2c(cc1NC(=O)c1ccco1)OCCO2` to `O=C(Nc1ccc(F)c([N+](=O)[O-])c1)c1ccc2c(c1)OCCO2`, the response rises from -30.9% to 1.51%.

First: CC(C)NS(=O)(=O)c1ccc(OCC(=O)Nc2cccc(F)c2)cc1
Second: COC(=O)c1ccc(NC(=O)c2ccccc2SC)cc1
The response of the first is higher: 3.73% for the first, 1.63% for the second.

Going from `COc1ccc2[nH]c(CN3CCN(CC(C)C)C(CCO)C3)c(C)c2c1` (stereo not drawn) to `CC(C)CN1CCN(Cc2ccc(C#CC(C)(C)O)cc2)CC1CCO` (stereo not drawn), the response falls from -3.42% to -11.4%.

First: Cc1ccsc1C1NC(=O)c2ccccc2N1 (stereo not drawn)
Second: Cc1ccccc1NC(=O)NCCc1c[nH]c2ccccc12
The response of the first is lower: -6.32% for the first, 9.05% for the second.

First: CCN1C(=O)C(CC(=O)Nc2ccc(F)cc2)N(Cc2ccco2)C1=S (stereo not drawn)
Second: O=C(Nc1nc2ccccc2s1)c1ccc(F)cc1
The response of the first is lower: -17.8% for the first, -12.7% for the second.

Compared with `c1cc(-c2ccncc2)ccn1`, `COc1ccccc1C(=O)Oc1ccc2c(c1)O/C(=C\c1ccncc1)C2=O` is lower in response: 8.34% for the first, -22.5% for the second.

Going from `CC(C)CN1CCN(Cc2cccn2-c2ccccn2)CC1CCO` (stereo not drawn) to `CC(C)COCC(CN(Cc1ccccc1)c1ccccc1)N1CCCC1` (stereo not drawn), the response rises from -7.51% to 8.3%.

Compared with `CS(=O)(=O)NCc1ccc(C(=O)NCc2ccccc2)cc1`, `C#CCN1C(=O)C(O)(c2c(C)[nH]c3ccccc23)c2ccccc21` (stereo not drawn) is higher in response: -27.9% for the first, 1% for the second.

First: COc1cc(NC(=S)NN2CCN(C)CC2)cc(OC)c1OC
Second: COc1ccc(CN2CCCCC2C(=O)Nc2ccc(OC)c(OCC(C)C)c2)cc1OC (stereo not drawn)
The response of the first is lower: -10.5% for the first, -10.2% for the second.

Going from `CC(=O)[C@@H]1[C@@H](C(=O)c2ccc(C)cc2)[C@]2(C(=O)Nc3ccccc32)[C@H]2C=Cc3cc(F)ccc3N12` to `Cc1ccc2nc(NC3=NC(CC(=O)O)C(=O)N3)nc(C)c2c1` (stereo not drawn), the response falls from 40.7% to -2.27%.

First: CC(=O)N1c2ccccc2C(C)=CC1(C)C
Second: Cn1cc(C2N3CC4(C)CN2CC(C)(C3)C4=O)c2ccccc21 (stereo not drawn)
The response of the first is lower: -23.5% for the first, -3.83% for the second.

First: C[C@]12CC[C@@H]3c4ccc(O)cc4CC[C@H]3[C@@H]1CC[C@@H]2O
Second: Cc1ccc(S(=O)(=O)N2CCC(C(=O)N[C@@H](C)C(=O)NC3CCS(=O)(=O)C3)CC2)cc1 (stereo partly drawn)
The response of the first is lower: -1.92% for the first, -1.25% for the second.

First: C=CCNc1nc2c(c(=O)n(C)c(=O)n2C)n1CC(=C)C
Second: Cc1ccc(C2CC(=O)C(C=NCCN3CCN(CC(=O)Nc4cc(C)cc(C)c4)CC3)=C(O)C2)cc1 (stereo not drawn)
The response of the first is lower: -5.19% for the first, -1.95% for the second.

First: NC(N)=NC(=O)Cc1c(Cl)cccc1Cl
Second: Nc1ccc2cn[nH]c2c1
The response of the first is lower: -1.1% for the first, 2.17% for the second.

First: CCN(CC)CC#CCOC(=O)C(O)(c1ccccc1)C1CCCCC1 (stereo not drawn)
Second: CCNC(=O)c1c(N)sc2c1CCCCC2
The response of the first is lower: 14.8% for the first, 33.6% for the second.

For `Cc1ccc2c(c1C)NC(C(=O)O)C1CC=CC21` (stereo not drawn), the response was 62.2% (active).

biological target: AP-2 complex subunit beta (Homo sapiens) (UniProt P63010); assay: inhibitors of arrestin peptide binding to AP2, pilot screen, biochemical, validation set, GST-AP2 beads, flow cytometry (AID 504541;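 active = inhibition above 54%, about 3 SD of non-fluorescent compounds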;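 also: AP2 carries R879A mutation and is captured from E. coli lysate; bead-bound FITC arrestin peptide fluorescence measuring arrestin peptide binding to AP2; 0% = DMSO wells and 100% = excess unlabeled arrestin peptide control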); settings: FITC arrestin peptide, at 10 µM, hits give high values, AP2 beta2 appendage fragment, R879A mutant
Sequence (P63010 whole entry, looked up, the tested form may be a part, one chain of several): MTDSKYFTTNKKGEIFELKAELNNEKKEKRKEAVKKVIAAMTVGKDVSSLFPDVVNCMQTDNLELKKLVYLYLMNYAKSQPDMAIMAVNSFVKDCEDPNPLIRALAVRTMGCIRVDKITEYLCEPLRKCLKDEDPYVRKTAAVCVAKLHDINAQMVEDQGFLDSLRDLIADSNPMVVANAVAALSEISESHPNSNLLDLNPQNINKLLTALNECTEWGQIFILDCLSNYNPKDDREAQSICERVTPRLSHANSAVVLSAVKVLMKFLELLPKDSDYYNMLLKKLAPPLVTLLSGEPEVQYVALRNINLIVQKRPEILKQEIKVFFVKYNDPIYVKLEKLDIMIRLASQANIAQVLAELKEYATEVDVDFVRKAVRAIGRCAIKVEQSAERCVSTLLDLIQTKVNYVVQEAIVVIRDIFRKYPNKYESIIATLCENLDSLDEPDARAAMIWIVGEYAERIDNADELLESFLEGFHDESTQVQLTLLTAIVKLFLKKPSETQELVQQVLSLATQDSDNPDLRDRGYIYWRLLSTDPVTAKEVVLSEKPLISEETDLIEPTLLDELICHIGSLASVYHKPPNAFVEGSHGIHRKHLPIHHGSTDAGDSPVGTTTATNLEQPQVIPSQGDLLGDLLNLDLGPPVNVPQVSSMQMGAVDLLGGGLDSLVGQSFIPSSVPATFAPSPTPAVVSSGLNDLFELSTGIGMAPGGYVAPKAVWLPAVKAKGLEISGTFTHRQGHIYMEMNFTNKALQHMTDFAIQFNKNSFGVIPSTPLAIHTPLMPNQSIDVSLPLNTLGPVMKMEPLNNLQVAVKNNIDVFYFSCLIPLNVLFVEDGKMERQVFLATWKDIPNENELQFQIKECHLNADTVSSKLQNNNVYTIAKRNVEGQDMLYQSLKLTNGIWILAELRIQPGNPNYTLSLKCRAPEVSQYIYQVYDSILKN

Going from `Fc1ccc(-n2cc(CNCCc3ccccn3)c(-c3ccccc3Cl)n2)cc1` to `Fc1ccc(NC(=S)Nc2ccccc2Cl)cc1`, the inhibition rises from 1.4% to 10.1%.

Compared with `CO[C@@]1(NC(=O)Cc2cccs2)C(=O)N2C(C(=O)O)=C(COC(N)=O)CS[C@@H]21`, `NS(=O)(=O)c1ccc(CCNC(=O)C2CCCN2C(=O)OCc2ccccc2)cc1` (stereo not drawn) is lower in inhibition: 1.97% for the first, -5.77% for the second.

First: N#CCC(N)=C(C#N)C#N
Second: CCC(=O)Oc1ccc(C(=O)Nc2ccc([N+](=O)[O-])cc2)cc1
The inhibition of the first is lower: -8.05% for the first, 15.9% for the second.

Compared with `O=C(OCCN1CCOCC1)c1cccs1`, `O=C(CCSc1ccccc1)N1CCCC1` is higher in inhibition: -4.4% for the first, 33.8% for the second.

Compared with `CC(=O)c1cc2c(cc1NC(=O)c1ccco1)OCCO2`, `O=C(Nc1ccc(F)c([N+](=O)[O-])c1)c1ccc2c(c1)OCCO2` is lower in inhibition: -8.68% for the first, -13.5% for the second.

Compared with `CC(C)NS(=O)(=O)c1ccc(OCC(=O)Nc2cccc(F)c2)cc1`, `COC(=O)c1ccc(NC(=O)c2ccccc2SC)cc1` is higher in inhibition: 5.6% for the first, 18.8% for the second.

Going from `COc1ccc2[nH]c(CN3CCN(CC(C)C)C(CCO)C3)c(C)c2c1` (stereo not drawn) to `CC(C)CN1CCN(Cc2ccc(C#CC(C)(C)O)cc2)CC1CCO` (stereo not drawn), the inhibition rises from -1.65% to 29.9%.

First: Cc1ccsc1C1NC(=O)c2ccccc2N1 (stereo not drawn)
Second: Cc1ccccc1NC(=O)NCCc1c[nH]c2ccccc12
The inhibition of the first is lower: -5.8% for the first, 7.09% for the second.

Compared with `CCN1C(=O)C(CC(=O)Nc2ccc(F)cc2)N(Cc2ccco2)C1=S` (stereo not drawn), `O=C(Nc1nc2ccccc2s1)c1ccc(F)cc1` is higher in inhibition: -8.85% for the first, -2.74% for the second.

First: Cc1ccc2c(c1C)NC(C(=O)O)C1CC=CC21 (stereo not drawn)
Second: Cc1ccc2nc(NC3=NC(CC(=O)O)C(=O)N3)nc(C)c2c1 (stereo not drawn)
The inhibition of the first is higher: 11% for the first, 8.29% for the second.

Compared with `c1cc(-c2ccncc2)ccn1`, `COc1ccccc1C(=O)Oc1ccc2c(c1)O/C(=C\c1ccncc1)C2=O` is lower in inhibition: 23.8% for the first, 3.83% for the second.

Compared with `CC(C)CN1CCN(Cc2cccn2-c2ccccn2)CC1CCO` (stereo not drawn), `CC(C)COCC(CN(Cc1ccccc1)c1ccccc1)N1CCCC1` (stereo not drawn) is lower in inhibition: -9.17% for the first, -11.8% for the second.

Compared with `CS(=O)(=O)NCc1ccc(C(=O)NCc2ccccc2)cc1`, `C#CCN1C(=O)C(O)(c2c(C)[nH]c3ccccc23)c2ccccc21` (stereo not drawn) is higher in inhibition: -12% for the first, 2.17% for the second.

First: COc1cc(NC(=S)NN2CCN(C)CC2)cc(OC)c1OC
Second: COc1ccc(CN2CCCCC2C(=O)Nc2ccc(OC)c(OCC(C)C)c2)cc1OC (stereo not drawn)
The inhibition of the first is lower: -10.5% for the first, 18.5% for the second.

Going from `CC(=O)[C@@H]1[C@@H](C(=O)c2ccc(C)cc2)[C@]2(C(=O)Nc3ccccc32)[C@H]2C=Cc3cc(F)ccc3N12` to `Cc1ccc(C2CC(=O)C(C=NCCN3CCN(CC(=O)Nc4cc(C)cc(C)c4)CC3)=C(O)C2)cc1` (stereo not drawn), the inhibition falls from 4.08% to -1.73%.

First: CC(=O)N1c2ccccc2C(C)=CC1(C)C
Second: Cn1cc(C2N3CC4(C)CN2CC(C)(C3)C4=O)c2ccccc21 (stereo not drawn)
The inhibition of the first is lower: -16.5% for the first, -3.74% for the second.

Compared with `C[C@]12CC[C@@H]3c4ccc(O)cc4CC[C@H]3[C@@H]1CC[C@@H]2O`, `Cc1ccc(S(=O)(=O)N2CCC(C(=O)N[C@@H](C)C(=O)NC3CCS(=O)(=O)C3)CC2)cc1` (stereo partly drawn) is lower in inhibition: 21.6% for the first, -5.24% for the second.

Going from `C=CCNc1nc2c(c(=O)n(C)c(=O)n2C)n1CC(=C)C` to `CCNC(=O)c1c(N)sc2c1CCCCC2`, the inhibition rises from 8.24% to 9.58%.

First: NC(N)=NC(=O)Cc1c(Cl)cccc1Cl
Second: Nc1ccc2cn[nH]c2c1
The inhibition of the first is higher: 18% for the first, 0.32% for the second.

Work on `CCN(CC)CC#CCOC(=O)C(O)(c1ccccc1)C1CCCCC1` (stereo not drawn) yielded an inhibition of -2.84%.
